Assay results: ChEMBL document CHEMBL1201862, “PubChem BioAssay data set” (2004)
Among all 55,000 sequences or so, about 2,500 (4.5%) were called active. Rule as the data show it: active = GI50 up to about 1.1 µM and inactive = higher. Only a sample is shown. Potency and affinity values are given separately.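 Assay format: 96-well plates, 48-hour exposure. GI50 marks 50% less growth.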

system: EKVX; assay: NCI tumour cell line growth inhibition, 48 h

Substance | GI50 [µM]
[Bis(aminomethyl)pentamethylenesilane]dichloropaltinum(II), CHEMBL2146202 | 18.2
[Bis(aminomethyl)ethylmethylsilane]tetrachloroplatinum(IV), CHEMBL2146192 | 29.6
[Bis(aminomethyl)tetramethylenesilane]tetrachloropaltinum(IV), CHEMBL2146189 | 40.9
[Bis(aminomethyl)tetramethylenesilane]dichloropaltinum(II), CHEMBL2146205 | 55.6
[Bis(aminomethyl)dimethylsilane]tetrachloroplatinum(IV), CHEMBL2146190 | 38.2
CISPLATIN, CHEMBL11359 | 7.1
[Bis(aminomethyl)diethylsilane]tetrachloroplatinum(IV), CHEMBL2146203 | 31.6
mu-(1,7-nanodiamine-N,N')bis-(cis-aminedichloroplatimum (II)), CHEMBL2146215 | > 100
[Bis(aminomethyl)dimethylsilane]dichloroplatinum (II), CHEMBL2146201 | > 100
[Bis(aminomethyl)pentamethylenesilane]tetrachloropaltinum(IV), CHEMBL2146204 | 56.1
cis-Bis[[(trimethylsilyl)methyl]amino]tetrachloroplatinum(IV), CHEMBL2146191 | 4.68
